The values that follow come from PubChem BioAssay (EPA / NIEHS).

The structures appear in SMILES notation. Active and inactive are the calls of the source. How the source made its calls: active means hit-call score of the fitted dose curve at least 0.9, where 1 is the maximum; inactive means score below 0.9.

The test can be described thus: APR_HepG2_MitoMembPot_72hr: Apredica 72-hour HepG2 Assay for Mitochondrial Membrane Potential (AID 2282917). To be noted: imaging, actives raise or lower the signal. As for the experimental part:
APR_HepG2_72hr is a cell-based, multiplexed-readout assay that uses HepG2, a human liver cell line, with measurements taken at 72 hours after chemical dosing in a 384-well plate.APR_HepG2_MitoMembPot_72hr is one of 10 assay component(s) measured or calculated from the APR_HepG2_72hr assay. It is designed to make measurements of dye binding, a form of membrane potential reporter, as detected with fluorescence intensity signals by HCS Fluorescent Imaging technology.Data from the assay component APR_HepG2_MitoMembPot_72hr was analyzed into 1 assay endpoint. This assay endpoint, APR_HepG2_MitoMembPot_72hr, was analyzed with bidirectional fitting relative to DMSO as the negative control and baseline of activity. Using a type of membrane potential reporter, gain or loss-of-signal activity can be used to understand changes in the signaling. Furthermore, this assay endpoint can be referred to as a primary readout, because this assay has produced multiple assay endpoints where this one serves a signaling function. To generalize the intended target to other relatable targets, this assay endpoint is annotated to the cell morphology intended target family, where the subfamily is organelle conformation.
Cells were treated with dimethyl sulfoxide (DMSO) as a solvent control at a final concentration of 0.5% v/v or with compounds in DMSO with a resulting final DMSO concentration of 0.5% v/v. Compound treatment was done at concentrations of 0.39, 0.78, 1.56, 3.12, 6.24, 12.5, 25, 50, 100, and 200 uM in duplicate on each plate. Cells were treated with compounds for 1, 24, or 72 hr. Carbonyl […] m-chloro-phenylhydrazone (CCCP) and taxol were used as positive controls for mitochondrial function and cytoskeletal stability, respectively; DMSO served as the negative control for this experiment. Cells were fixed by the direct addition of 50 uL formaldehyde in Hank's Balanced Salt Solution (HBSS) to a final concentration of 3.7%. After incubation in the fixation medium for 30 min at room temperature (293-298 K), cells were rinsed twice with HBSS and treated with cell permeabilization buffer (16 uL of 0.5% Triton X-100) for 10 min at room temperature (293-298 K) before labeling. For mitochondrial membrane potential and mitochondrial measurements, pre-fixed cells were incubated with 50 uL of MitoTracker Red CMXRos (Invitrogen) at a concentration of 250 nM for 30 min before fixation. In the remaining cases, post-fixed cells were labeled by incubation with a multiplexed mixture of primary antibodies in HBSS for 60 min at room temperature (293-298 K) to detect immunoreactivity of c-Jun (1:500), phospho-histone H3 (1:100), phospho-histone H2A.x (1:200), p53 (1:400), alpha-tubulin (1:200) and Hoechst 33342 (2 ug/mL). Cells were labeled for multiplexed imaging on two separate plates: a) Hoechst 33342, MitoTracker Red, phospho-histone H3, and alpha-tubulin, and b) Hoechst 33342, phospho-histone H2A.x, and c-Jun. A final rinse with HBSS (50 uL) was performed before analysis. The primary and secondary antibodies for the proteins were phospho-histone H3 (rabbit anti-phospho-histone H3 and FITC-donkey anti-rabbit IgG), phospho-histone H2A.x (mouse anti-phospho-histone H2A.x and FITC-donkey anti-mouse IgG), c-Jun (rabbit anti-phospho-c-Jun and Cy3-donkey anti-rabbit IgG), p53 (sheep anti-p53 and Cy5-donkey anti-sheep IgG), alpha-tubulin (mouse anti-alpha-tubulin and Cy5-donkey anti-mouse IgG). These antibodies are available as the CellCiphr HepG2 assay kit (Millipore).Digital images of each well were captured using a Cellomics ArrayScan VTI (Thermo Scientific Cellomics) (0.8 NA objective, 0.63x optical coupler, and XF-93 filter set) at 20x magnification. The images were acquired using the autofocus feature of the ArrayScan instrument, which entails the following steps. First, the camera focuses on channel 1 (Hoechst 33342), where nuclei are identified. Second, a Z offset of 1 um is used for capturing mitochondria (MitoTracker Red). […]
Take `Cn1c(-c2ccccc2)cc(-c2ccccc2)[n+]1C`: the compound was called inactive.

Regarding `CC(C)C1(C)N=C(c2ncccc2C(=O)O)NC1=O` (stereo not given), the compound was called inactive.

For the compound `CC(C)N1C(=O)c2ccccc2NS1(=O)=O`, the compound was called inactive.

Consider `COC(=O)c1c(C(F)F)nc(C(F)(F)F)c(C2=NCCS2)c1CC(C)C`, for which the compound was called inactive.

As to `Clc1cccc(C(Cl)(Cl)Cl)n1`, the outcome was inactive.

Take `CCCCC(C#N)(Cn1cncn1)c1ccc(Cl)cc1` (stereo not given): the compound was called inactive.

In the case of `CC(C)=CC1C(C(=O)OCc2coc(Cc3ccccc3)c2)C1(C)C` (stereo not given), the AC50 was 159 µM (active).

For `O=P(O)(O)CCCl`, the call was inactive.

On to `CCC(C)n1c(=O)[nH]c(C)c(Br)c1=O` (stereo not given), for which the outcome was inactive.

In the case of `Nc1c(Cl)c(F)nc(OCC(=O)O)c1Cl`, the outcome was inactive.

Turning to `Cc1cc(C)nc(Nc2ccccc2)n1`, the outcome was inactive.

For the compound `COC(=O)NS(=O)(=O)c1ccc(N)cc1`, the result was inactive.

In the case of `CCOc1nc(F)cc2nc(S(=O)(=O)Nc3c(Cl)cccc3Cl)nn12`, the call was inactive.

Regarding `CCOP(=S)(OCC)Oc1nc(Cl)n(C(C)C)n1`, the result was inactive.

For `CO/N=C(/C1=NOCCO1)c1ccccc1Oc1ncnc(Oc2ccccc2Cl)c1F`, the AC50 was 12.7 µM (active).

For `Nc1c(Cl)c(Cl)nc(C(=O)O)c1Cl`, the call was inactive.

On to `COc1cc(Cl)c(OC)cc1Cl`, for which the outcome was inactive.

In the case of `CS(=O)(=O)c1cc(C(F)(F)F)ccc1C(=O)c1cnoc1C1CC1`, the call was inactive.

Take `CNC(=O)N(C)c1nnc(C(C)(C)C)s1`: the outcome was inactive.

For the compound `CCCC(=NOCC)C1=C(O)CC(CC(C)SCC)CC1=O` (stereo not given), the compound was called inactive.

Turning to `N#Cc1c(Cl)cccc1Cl`, the outcome was inactive.

`Clc1nc(Cl)nc(Nc2ccccc2Cl)n1`: the result was inactive.

Consider `CCNP(=S)(OC)O/C(C)=C/C(=O)OC(C)C` (stereo not given), for which the call was inactive.

With `COC(=O)N(C(=O)N1CO[C@@]2(C(=O)OC)Cc3cc(Cl)ccc3C2=N1)c1ccc(OC(F)(F)F)cc1`, the compound was classed as inactive.

On to `CSC(=O)c1c(C(F)F)nc(C(F)(F)F)c(C(=O)SC)c1CC(C)C`, for which the compound was classed as inactive.

On to `O=C(O)c1c(Cl)ccc2cc(Cl)cnc12`, for which the call was inactive.

As to `CN=C=S`, the call was inactive.

With `COc1cc(OC)nc(NC(=O)NS(=O)(=O)c2ncccc2OCC(F)(F)F)n1`, the compound was classed as inactive.

`Cc1cnc(C2=NC(C)(C(C)C)C(=O)N2)c(C(=O)O)c1` (stereo not given): the outcome was inactive.

For `O=C(Nc1ccccc1-c1ccc(Cl)cc1)c1cccnc1Cl`, the compound was classed as inactive.

`CCOC(=O)C(C)OC(=O)c1cc(Oc2ccc(C(F)(F)F)cc2Cl)ccc1[N+](=O)[O-]` (stereo not given): the AC50 is 19.8 µM (active).

In the case of `CCCCC(O)(Cn1cncn1)c1ccc(Cl)cc1Cl` (stereo not given), the outcome was inactive.

As for `COCC(=O)N(c1c(C)cccc1C)C(C)C(=O)OC` (stereo not given), the result was inactive.

Take `CC(C)NC(=O)N1CC(=O)N(c2cc(Cl)cc(Cl)c2)C1=O`: the call was inactive.

Turning to `Cc1c(COC(=O)[C@@H]2[C@H](/C=C(\Cl)C(F)(F)F)C2(C)C)cccc1-c1ccccc1`, the compound was classed as inactive.

For `CCOc1cc(C(C)(C)C)ccc1C1COC(c2c(F)cccc2F)=N1` (stereo not given), the outcome was inactive.

In the case of `CC1(C)CCC(=Cc2ccc(Cl)cc2)C1(O)Cn1cncn1` (stereo not given), the outcome was inactive.

For the compound `COP(=S)(OC)SCn1nnc2ccccc2c1=O`, the compound was called inactive.

As to `N#CN=C1SCCN1Cc1ccc(Cl)nc1`, the call was inactive.

Regarding `CCOc1nc(C(Cl)(Cl)Cl)ns1`, the outcome was inactive.

The AC50 is the concentration giving half of the maximal activity seen.
